# Measurements: PubChem BioAssay AID743343 (Broad Institute, 2014)
# Potency and affinity values are given separately. Active and inactive are the calls of the source. Where a call stands in place of a potency, no number is given. No rule for the calls is given here.
# System: Drosophila melanogaster bursicon receptor LGR2 (rickets)
# Assay: blockers of bursicon-stimulated LGR2 cAMP reporter – cell-based, HEK293, CRE-luciferase reporter, cherry pick, set 2, dose response (AID 743343)
row,Structure (SMILES),outcome
1,CC(C)N(C(=O)COC(=O)c1ccccc1C(=O)c1ccc(Cl)c([N+](=O)[O-])c1)C(C)C,inactive
2,Cc1ccc(S(=O)(=O)Nc2ccc3c(c2)CC(=O)N([C@H](C)CO)C[C@H](C)[C@H](CN(C)Cc2ccc(Cl)c(Cl)c2)O3)cc1,inactive
3,C[C@@H]1CN([C@@H](C)CO)S(=O)(=O)c2ccc(C3=CCCC3)cc2O[C@H]1CN(C)C(=O)c1ccccc1,inactive
4,N#C[C@@H]1[C@H](c2ccc(C#CC3CCCCC3)cc2)[C@@H](CO)N1C(=O)c1cccc(F)c1,inactive
5,C[C@H]1CN([C@@H](C)CO)C(=O)c2cc(C#CCc3ccccc3)cnc2O[C@H]1CN(C)Cc1ccccc1,inactive
6,Cn1cnc(S(=O)(=O)N2C[C@@H](O)COC[C@H]3O[C@H](CC(=O)NC4CCCC4)CC[C@@H]32)c1,inactive
7,N#C[C@H]1[C@@H](c2ccc(C3=CCCCC3)cc2)[C@H](CO)N1C(=O)c1ccccn1,inactive
8,CCCCN(Cc1ccccc1)S(=O)(=O)c1cc2c(cc1Br)CC(C)N2C(C)=O (stereo not drawn),inactive
9,Cc1ccc(S(=O)(=O)N2[C@@H](CO)CO[C@H]2CC(=O)OCc2ccccc2)cc1,inactive
10,O=C(NCc1ccco1)c1cc(NS(=O)(=O)c2cccc([N+](=O)[O-])c2)ccc1O,inactive
11,COc1ccc(-c2nc(N)n(C(=O)c3cccs3)n2)cc1,inactive
12,CC(C)c1ccc(NC(=O)N2CCN(S(=O)(=O)c3ccccc3)CC2)cc1,inactive
13,CCN(C(=O)COC(=O)C12CC3CC(CC(O)(C3)C1)C2)c1c(N)n(Cc2ccccc2)c(=O)[nH]c1=O,inactive
14,CO[C@H]1CN(C)C(=O)c2ccc(NC(=O)c3ccc(-c4ccccc4)cc3)cc2OC[C@@H](C)NC[C@@H]1C,inactive
15,Cc1cccn2c(CNCC3(c4ccccc4)CCCC3)c(C(=O)N3CCOCC3)nc12,inactive
16,COc1cc(NC2CCCCC2O)c2nc(-c3ccc(Cl)cc3)ccc2c1 (stereo not drawn),inactive
17,CC1CN(C(=O)c2cccc(S(=O)(=O)Nc3cc(Cl)ccc3Cl)c2)CC(C)O1 (stereo not drawn),inactive
18,COCC(=O)N[C@@H]1CC[C@@H](CC(=O)NCc2ccccc2OC)O[C@@H]1CO,inactive
19,Cc1ccc(S(=O)(=O)N(C)C[C@H]2Oc3cc(Br)ccc3S(=O)(=O)N([C@H](C)CO)C[C@H]2C)cc1,inactive

row,Structure (SMILES),outcome
1,O=c1cc(-c2c(F)c(F)c(F)c(F)c2F)oc2ccccc12,inactive
2,C[C@H](CO)N1C[C@H](C)[C@@H](CN(C)S(=O)(=O)c2cccs2)Oc2c(cccc2N(C)C)C1=O,inactive
3,CN(c1ccccc1)S(=O)(=O)c1cccc(NC(=O)c2cc(=O)c3ccccc3o2)c1,inactive
4,O=C(Nc1ccc(N2CCOCC2)c(S(=O)(=O)Nc2ccccc2Cl)c1)c1ccc(F)cc1,inactive
5,Cn1nnnc1Sc1ncnc2scc(-c3ccccc3C(F)(F)F)c12,inactive
6,CO[C@@H]1CN(C)C(=O)c2ccc(NC(=O)C3CC3)cc2OC[C@@H](C)NC[C@@H]1C,inactive
7,CCOC(=O)C(C)N1c2cccc3cccc(c23)S1(=O)=O (stereo not drawn),inactive
8,COc1ccc(CCNC(=O)C2CCN(S(=O)(=O)c3ccc(Cl)cc3)CC2)cc1OC,inactive
9,CC[C@H](CO)Oc1cc(NCc2ccc(Cl)c(Cl)c2)c2ncn(C(C)C)c2c1,inactive
10,CCn1cc(S(=O)(=O)Nc2cccnc2)cn1,inactive
11,O=[N+]([O-])c1ccc(-c2cnc(SC(c3ccccc3)c3ccccc3)[nH]2)cc1,inactive
12,COc1ccccc1CNS(=O)(=O)c1ccc(N2CCCC2)cc1Br,inactive
13,O=C(Cc1ccccc1Cl)Nc1cccnc1,inactive
14,CC(=O)Nc1cccc(-c2ccnc3c2CC(C(=O)NCc2cccnc2)O3)c1 (stereo not drawn),inactive
15,CCOC(=O)c1c(C)n(C)c2ccc(OCC(O)CNCCc3ccccc3)cc12 (stereo not drawn),inactive
16,COc1ccc2cc(C#N)c(Nc3cccc(F)c3)nc2c1,inactive
17,CCOc1cccc2sc(Nc3nc4ccc(NC(C)=O)cc4s3)nc12,inactive
18,C[C@@H]1CN([C@H](C)CO)C(=O)c2c(c3ccccc3n2C)-c2ccccc2CO[C@H]1CN(C)S(=O)(=O)c1cn(C)cn1,inactive
19,C[C@H](CO)N1C[C@H](C)[C@@H](CN(C)C(=O)Nc2ccc3c(c2)OCO3)Oc2c(cccc2N(C)C)C1=O,inactive
